In experiment [1] the target is Aryl hydrocarbon receptor (Homo sapiens) (UniProt P35869). In words: qHTS assay to identify small molecule that activate the aryl hydrocarbon receptor (AhR) signaling pathway (AID 743085).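 For activation: HG2L7.5c1 human HepG2 liver cells with stably integrated DRE-driven firefly reporter; series mostly up to about 70 µM.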 Note: nearly all actives have a fitted effect of over 15% in size. Note: potency is the fitted concentration of half-maximal effect. In a few lines: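 Luminescence (ONE-Glo) from a dioxin-responsive-element luciferase reporter in HG2L7.5c1 HepG2 cells after 24 hr compound exposure at 37C; viability measured by CellTiter-Fluor fluorescence beforehand.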
Chain of Aryl hydrocarbon receptor (Homo sapiens) (P35869 whole entry, looked up): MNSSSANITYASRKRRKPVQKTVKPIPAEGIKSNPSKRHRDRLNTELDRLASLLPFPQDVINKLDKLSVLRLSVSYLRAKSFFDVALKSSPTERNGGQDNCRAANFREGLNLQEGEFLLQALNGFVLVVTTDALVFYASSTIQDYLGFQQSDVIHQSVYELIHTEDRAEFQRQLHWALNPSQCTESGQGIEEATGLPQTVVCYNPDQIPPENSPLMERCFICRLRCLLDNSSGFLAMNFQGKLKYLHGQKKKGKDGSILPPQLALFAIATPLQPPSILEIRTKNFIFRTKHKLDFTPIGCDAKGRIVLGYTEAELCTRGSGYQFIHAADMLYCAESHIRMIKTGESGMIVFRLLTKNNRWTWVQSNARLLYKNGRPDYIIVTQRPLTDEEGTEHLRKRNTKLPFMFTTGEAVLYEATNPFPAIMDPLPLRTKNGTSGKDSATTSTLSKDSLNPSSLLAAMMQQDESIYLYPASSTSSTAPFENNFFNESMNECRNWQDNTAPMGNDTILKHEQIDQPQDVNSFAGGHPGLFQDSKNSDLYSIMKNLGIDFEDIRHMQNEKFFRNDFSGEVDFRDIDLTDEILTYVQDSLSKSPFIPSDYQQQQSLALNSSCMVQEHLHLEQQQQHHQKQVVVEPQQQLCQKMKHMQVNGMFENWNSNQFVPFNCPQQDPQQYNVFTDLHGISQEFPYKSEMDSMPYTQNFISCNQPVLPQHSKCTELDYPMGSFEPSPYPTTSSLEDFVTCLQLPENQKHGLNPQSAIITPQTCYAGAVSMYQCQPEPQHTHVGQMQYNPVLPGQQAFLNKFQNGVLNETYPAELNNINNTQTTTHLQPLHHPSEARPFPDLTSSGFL
(In general: In qHTS, concentration-response curves come from the screen itself.)

Experiment [2] can be described thus: qHTS assay to identify small molecule that activate the aryl hydrocarbon receptor (AhR) signaling pathway - cell viability counter screen (AID 743086). Note: nearly all actives have a fitted effect of over 45% in size. Note: potency is the fitted concentration of half-maximal effect. In a few lines: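 Cytotoxicity counter screen: CellTiter-Fluor signal (30 min, 37 C) in 4000 HepG2 cells/well carrying the DRE-luciferase reporter, following 24 h compound exposure at 37 C.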
In experiment [3] the target is Peroxisome proliferator-activated receptor gamma (Homo sapiens) (UniProt P37231). Nature of the experiment: qHTS assay to identify small molecule agonists of the peroxisome proliferator-activated receptor gamma (PPARg) signaling pathway (AID 743094; active = well fitted activation curve with a large enough effect in the signal ratio in the repeat runs, not every such curve was filed as active; the % refers to the signal ratio). In short, it runs like this:
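Cells from the PPARg UAS-bla HEK293H line are plated and incubated 5 h at 37C. Compounds in DMSO are pinned in and left 17 h at 37C. LiveBLAzer B/G substrate is then added for 1 h at room temperature before fluorescence is measured.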

Experiment [4] in a line: qHTS assay to identify small molecule antagonists of the peroxisome proliferator-activated receptor gamma (PPARg) signaling pathway - cell viability counter screen (AID 743194). Note: nearly all actives have a fitted effect of over 55% in size. In a few lines: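 Viability was measured as CellTiter-Glo luminescence in GeneBLAzer PPARg UAS-bla HEK293H cells. These cells had been exposed 17 h at 37 C to compounds together with rosiglitazone at 50 nM final, with the beta-lactamase readout taken in the same wells.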

Experiment [5] can be described thus: qHTS assay for small molecule agonists of the antioxidant response element (ARE) signaling pathway (AID 743202; active = well fitted activation curve with a large enough effect in the signal ratio in the repeat runs, not every such curve was filed as active; the % refers to the signal ratio). In a few lines:
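Beta-lactamase reporter activity, read as fluorescence intensity, reflects ARE/Nrf2 pathway induction in HepG2 cells after 16 h compound exposure at 37 C; substrate loading was 2 h at room temperature.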

The nature of experiment [6]: qHTS assay for small molecule agonists of the antioxidant response element (ARE) signaling pathway - cell viability counter screen (AID 743203; calls by dose curve; note: nearly all actives have a fitted effect of over 55% in size; note: potency is the fitted concentration of half-maximal effect). In short, it runs like this: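 Cytotoxicity was tested in parallel with the ARE reporter screen. ARE-bla HepG2 cells were exposed to compounds for 16 hrs, and viability was taken from CellTiter-Glo luminescence.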
Experiment [7] in a line: qHTS assay for small molecule activators of the heat shock response signaling pathway (AID 743210; active = well fitted activation curve with a large enough effect in the signal ratio in the repeat runs, with a control signal flat, not every such curve was filed as active; the % refers to the signal ratio;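 note: HeLa cells with beta-lactamase reporter driven by heat shock elements; series mostly up to about 63 µM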). In short, it runs like this: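 Fluorescence from a cleaved B/G FRET substrate (2.5 h, room temp) reports HSE-driven beta-lactamase in HeLa cells treated 5 h at 37 C with DMSO-dissolved compounds.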
Experiment [8] can be described thus: qHTS assay to identify small molecule agonists of the peroxisome proliferator-activated receptor delta (PPARd) signaling pathway - cell viability counter screen (AID 743211). Note: nearly all actives have a fitted effect of over 55% in size. In a few lines:
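Viability was measured as CellTiter-Glo luminescence (30 min, room temperature) in the same wells as the beta-lactamase readout. GeneBLAzer PPARd UAS-bla HEK293H cells received compound after 5 h plating and were incubated 17 h at 37 C.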

For experiment [9], the target named is Peroxisome proliferator-activated receptor delta (Homo sapiens) (UniProt Q03181). Nature of the experiment: qHTS assay to identify small molecule agonists of the peroxisome proliferator-activated receptor delta (PPARd) signaling pathway (AID 743212; calls by dose curve; note: potency is the fitted concentration of half-maximal effect). In short, it runs like this: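 Steps: seed PPARd-bla HEK293H cells; incubate 5 h, 37 C, 5% CO2; add compounds in DMSO; incubate, 37 C; add LiveBLAzer B/G FRET substrate; hold 2 h at room temperature; measure fluorescence.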
Chain of Peroxisome proliferator-activated receptor delta (Homo sapiens) (Q03181 whole entry, looked up): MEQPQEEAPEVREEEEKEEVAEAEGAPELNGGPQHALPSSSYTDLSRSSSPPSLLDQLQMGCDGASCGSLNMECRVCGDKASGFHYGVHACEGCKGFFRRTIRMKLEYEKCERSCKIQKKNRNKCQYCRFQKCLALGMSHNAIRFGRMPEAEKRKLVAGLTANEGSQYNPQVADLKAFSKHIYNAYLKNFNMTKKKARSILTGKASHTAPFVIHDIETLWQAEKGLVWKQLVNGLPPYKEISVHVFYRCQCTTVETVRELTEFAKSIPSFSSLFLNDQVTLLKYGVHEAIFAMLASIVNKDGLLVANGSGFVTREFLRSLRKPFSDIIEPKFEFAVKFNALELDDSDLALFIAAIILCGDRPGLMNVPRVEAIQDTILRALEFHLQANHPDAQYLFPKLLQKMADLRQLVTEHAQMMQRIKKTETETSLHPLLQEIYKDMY

Experiment [10] is described as follows: qHTS assay to identify small molecule antagonists of the peroxisome proliferator-activated receptor delta (PPARd) signaling pathway - cell viability counter screen (AID 743213). Note: nearly all actives have a fitted effect of over 50% in size. In short, it runs like this:
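PPARd-bla HEK293H cells were treated with compounds plus agonist L165041 (300 nM final) for 17 h at 37 C. Viability was then read in the same wells by CellTiter-Glo luminescence after 30 min at room temperature.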

Experiment [11] concerns the target Peroxisome proliferator-activated receptor delta (Homo sapiens) (UniProt Q03181). Nature of the experiment: qHTS assay to identify small molecule antagonists of the peroxisome proliferator-activated receptor delta (PPARd) signaling pathway (AID 743215; active = well fitted inhibition curve with a large enough effect in the signal ratio in the repeat runs, not every such curve was filed as active; the % refers to the signal ratio;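 note: cells stimulated with agonist L165041 at 300 nM final during compound exposure; series mostly up to about 62 µM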). In short, it runs like this:
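Cells: HEK293H with a UAS-driven beta-lactamase reporter responsive to PPARd. Compounds were co-added with L165041 (300 nM, final) and incubated 17 h at 37 C before a 2 h room-temperature FRET substrate step and fluorescence reading.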

Experiment [12] is described as follows: qHTS assay to identify small molecule agonists of the farnesoid-X-receptor (FXR) signaling pathway - cell viability counter screen (AID 743218). Note: nearly all actives have a fitted effect of over 45% in size. Note: potency is the fitted concentration of half-maximal effect. In short, it runs like this: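 Cells were seeded, left 5 h at 37 C and 5% CO2, then dosed with compound in DMSO for 16 h. After the beta-lactamase FRET read, CellTiter-Glo was added and luminescence measured 30 min later.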

Experiment [13] is described as follows: qHTS assay to identify small molecule antagonists of the farnesoid-X-receptor (FXR) signaling pathway - cell viability counter screen (AID 743221; active = well fitted cell-killing curve with a large enough effect in the repeat runs, not every such curve was filed as active; note: nearly all actives have a fitted effect of over 50% in size). In a few lines:
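Cytotoxicity counter screen run in the FXR-bla reporter wells: HEK 293T cells exposed to compound with 50 uM (final) chenodeoxycholic acid for 16 h, 37 C, then viability measured by CellTiter-Glo luminescence after 30 min, room temperature.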

Experiment [14] addresses Vitamin D3 receptor (Homo sapiens) (UniProt P11473). Nature of the experiment: qHTS assay to identify small molecule agonists of the vitamin D receptor (VDR) signaling pathway (AID 743222; calls by dose curve). In a few lines: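 Cells carrying a VDR-driven beta-lactamase reporter are seeded at 2,000 per well and rested 4 h. Compounds in DMSO are added for 16 h at 37C, and FRET substrate fluorescence is measured after 2 h at room temperature.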

The target is the same in experiment [15]. Nature of the experiment: qHTS assay to identify small molecule antagonists of the vitamin D receptor (VDR) signaling pathway (AID 743223; active = well fitted inhibition curve with a large enough effect in the signal ratio in the repeat runs, not every such curve was filed as active; the % refers to the signal ratio). In a few lines:
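Antagonist mode: compound added to VDR-bla cells alongside agonist 1alpha,25-dihydroxyvitamin D3 (3 nM final), incubation 16 h at 37C. Read-out is LiveBLAzer FRET fluorescence, 2 h at room temperature.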

A short description of experiment [16]: qHTS assay to identify small molecule agonists of the vitamin D receptor (VDR) signaling pathway - cell viability counter screen (AID 743224). Note: series mostly up to about 63 µM; nearly all actives have a fitted effect of over 50% in size. In short, it runs like this: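 Cells: VDR-bla, 2,000/well, settled 4 h. Treatment: compounds in DMSO, 16 h, 37C/5% CO2. Readout: CellTiter-Glo luminescence after 30 min RT.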
The target of experiment [17] is Peroxisome proliferator-activated receptor gamma (Homo sapiens) (UniProt P37231). In words: qHTS assay to identify small molecule antagonists of the peroxisome proliferator-activated receptor gamma (PPARg) signaling pathway (AID 743191; calls by dose curve; note: series mostly up to about 63 µM; nearly all actives have a fitted effect of over 30% in size). In a few lines: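 Beta-lactamase reporter under UAS control in HEK293H PPARg-bla cells; compound treatment 17 h at 37C. Read-out: fluorescence intensity after 1 h room-temperature incubation with LiveBLAzer B/G FRET substrate.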
Chain of Peroxisome proliferator-activated receptor gamma (Homo sapiens) (P37231 whole entry, looked up): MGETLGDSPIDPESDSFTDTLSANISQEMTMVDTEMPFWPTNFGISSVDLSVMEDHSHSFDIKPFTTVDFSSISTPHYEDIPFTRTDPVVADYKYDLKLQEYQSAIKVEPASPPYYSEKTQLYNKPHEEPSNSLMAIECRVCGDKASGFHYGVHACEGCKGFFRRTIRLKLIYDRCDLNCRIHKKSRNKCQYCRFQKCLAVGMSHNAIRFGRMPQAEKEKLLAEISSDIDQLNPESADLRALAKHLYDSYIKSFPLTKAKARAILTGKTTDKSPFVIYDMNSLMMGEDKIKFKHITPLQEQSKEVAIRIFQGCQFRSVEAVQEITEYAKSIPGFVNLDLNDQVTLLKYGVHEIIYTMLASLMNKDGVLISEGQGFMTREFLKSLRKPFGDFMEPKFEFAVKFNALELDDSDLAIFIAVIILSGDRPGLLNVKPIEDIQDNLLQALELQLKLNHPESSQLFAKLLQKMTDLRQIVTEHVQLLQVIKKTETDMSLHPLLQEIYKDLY

The nature of experiment [18]: qHTS assay for small molecule activators of the heat shock response signaling pathway - cell viability counter screen (AID 743209). Note: nearly all actives have a fitted effect of over 50% in size. In short, it runs like this:
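Cytotoxicity counter screen run in parallel with the HSE beta-lactamase reporter, using the same wells. HeLa HSE-bla cells received compound for 5 h at 37 C; ATP-based CellTiter-Glo luminescence was measured after 30 min at room temperature.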

The target in experiment [19] is Bile acid receptor (Homo sapiens) (UniProt Q96RI1). In words: qHTS assay to identify small molecule antagonists of the farnesoid-X-receptor (FXR) signaling pathway (AID 743217; active = well fitted inhibition curve with a large enough effect in the signal ratio in the repeat runs, not every such curve was filed as active; the % refers to the signal ratio). In a few lines: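 Cells carrying a UAS-driven beta-lactamase reporter (GeneBLAzer FXR-UAS-bla HEK 293T) were plated and rested 5 h at 37 °C. Compounds in DMSO were added alongside chenodeoxycholic acid agonist at 50 uM final and left 16 h at 37 °C before FRET substrate readout.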
Chain of Bile acid receptor (Homo sapiens) (Q96RI1 whole entry, looked up): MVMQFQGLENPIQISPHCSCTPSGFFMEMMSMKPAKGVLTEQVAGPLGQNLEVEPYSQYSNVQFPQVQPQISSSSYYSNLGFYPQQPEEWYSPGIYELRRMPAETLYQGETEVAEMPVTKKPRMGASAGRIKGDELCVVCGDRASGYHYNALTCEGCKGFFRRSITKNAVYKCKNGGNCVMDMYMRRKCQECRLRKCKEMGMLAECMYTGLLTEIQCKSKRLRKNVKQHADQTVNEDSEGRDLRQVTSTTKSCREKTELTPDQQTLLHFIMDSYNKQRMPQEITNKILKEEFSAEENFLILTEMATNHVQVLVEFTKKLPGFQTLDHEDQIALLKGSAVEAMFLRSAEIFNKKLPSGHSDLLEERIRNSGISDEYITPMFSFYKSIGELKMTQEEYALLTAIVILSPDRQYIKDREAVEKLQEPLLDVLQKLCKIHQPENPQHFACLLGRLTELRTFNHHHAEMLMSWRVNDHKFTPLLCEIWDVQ

For experiment [20] the target is unchanged. In words: qHTS assay to identify small molecule agonists of the farnesoid-X-receptor (FXR) signaling pathway (AID 743220; active = well fitted activation curve with a large enough effect in the signal ratio in the repeat runs, not every such curve was filed as active; the % refers to the signal ratio). In short, it runs like this:
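FXR-UAS-bla HEK 293T cells carrying a UAS-driven beta-lactamase reporter were plated for 5 h at 37C/5% CO2, then exposed to DMSO-dissolved Tox21 10K compounds for 16 h at 37C. A LiveBLAzer B/G FRET substrate was loaded for 2 h at room temperature before fluorescence reading.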

Molecules are shown by their SMILES. Records with an inconclusive call do not appear. Activity calls are given as the source filed them. Unless noted, calls come from the whole dose curve; as a rule, active = well fitted curve in the direction sought with a large enough effect in the repeat runs; inconclusive = weak or mixed curves; inactive = no such curve, though single readings can be large; an effect the other way counts as inactive or inconclusive.

Chain of Vitamin D3 receptor (Homo sapiens) (P11473 whole entry, looked up): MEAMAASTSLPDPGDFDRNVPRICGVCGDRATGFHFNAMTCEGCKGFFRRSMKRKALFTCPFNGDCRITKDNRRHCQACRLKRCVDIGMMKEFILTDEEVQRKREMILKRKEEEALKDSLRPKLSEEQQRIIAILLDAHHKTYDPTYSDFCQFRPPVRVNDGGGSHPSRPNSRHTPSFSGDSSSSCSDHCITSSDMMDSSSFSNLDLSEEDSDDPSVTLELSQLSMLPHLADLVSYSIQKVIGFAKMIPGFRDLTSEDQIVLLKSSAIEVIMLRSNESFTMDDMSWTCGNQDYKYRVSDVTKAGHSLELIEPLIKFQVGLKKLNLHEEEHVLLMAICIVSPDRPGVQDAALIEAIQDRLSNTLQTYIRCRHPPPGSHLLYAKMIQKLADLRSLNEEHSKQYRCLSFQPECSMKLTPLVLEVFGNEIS

Regarding `CC/C=C1/OC(=O)c2ccccc21`, the Potency entry in experiment [1], in experiment [2], in [3], in experiment [4], in experiment [5] and in experiment [6] was “inactive” throughout. The Potency result in experiment [7], in experiment [8], in [9], in [10], in experiment [11] and in [12] was “inactive” throughout. Besides, the Potency result in [13], in experiment [14], in [15] and in experiment [16] was “inactive” each time.

`CCCCCC[C@@H](O)C/C=C\CCCCCCCC(=O)OCC(O)CO` (stereo partly specified): the Potency result in experiment [1], in [2], in experiment [3], in experiment [17], in [4] and in experiment [6] was “inactive” each time. The Potency result in experiment [8], in [10], in experiment [12], in experiment [13], in [14] and in [16] was “inactive” each time. Further, the Potency in [9] is 49 µM (active).

Regarding `COc1ncnc(NS(=O)(=O)c2ccc(N)cc2)c1OC`, the Potency result in [1], in experiment [2], in experiment [3], in experiment [4], in experiment [6] and in [7] was “inactive” throughout. Further, the Potency result in experiment [8], in [9], in [10], in [11], in [12] and in [13] was “inactive” each time. In addition, the Potency entry in [14] and in experiment [16] was “inactive” throughout.

On to `O=C=Nc1ccc(Cl)c(Cl)c1`, for which the Potency in experiment [1] was 47.8 µM (active); in experiment [12] it was 30.4 µM (active). The Potency result in [2], in experiment [3], in experiment [4], in experiment [6], in [18] and in [7] was “inactive” each time. Besides, the Potency result in [9], in experiment [11], in experiment [19], in experiment [20], in experiment [14] and in [15] was “inactive” in each case.

Regarding `C=COCC(C)C`, the Potency result in experiment [1], in experiment [2], in experiment [3], in [17], in experiment [5] and in experiment [6] was “inactive” throughout. The Potency result in experiment [7], in [8], in [9], in [10], in experiment [11] and in experiment [19] was “inactive” in each case. The Potency entry in [12], in experiment [20], in [13], in experiment [14], in experiment [15] and in [16] was “inactive” in each case.

Regarding `O=C1CCCCCCCCCCOCCCCO1`, the Potency entry in experiment [1], in experiment [2], in [3], in [17], in experiment [4] and in [6] was “inactive” each time. For the same molecule, the Potency entry in experiment [18], in experiment [8], in experiment [9], in experiment [10], in experiment [11] and in [12] was “inactive” throughout. Moreover, the Potency result in experiment [13], in [14] and in [15] was “inactive” throughout.

For the molecule `O=C(Nc1cccc2c(=O)cc(-c3nn[nH]n3)oc12)c1ccc(OCCCCc2ccccc2)cc1`, the Potency entry in experiment [1], in [2], in [3], in experiment [4], in experiment [18] and in experiment [7] was “inactive” each time. The Potency entry in experiment [9], in experiment [11] and in experiment [13] was “inactive” each time. For the same molecule, the Potency in [6] was 29.8 µM (active).

For `CC(C)Nc1cccnc1N1CCN(C(=O)c2cc3cc(NS(C)(=O)=O)ccc3[nH]2)CC1`, the Potency result in experiment [1], in experiment [2], in [3], in [17], in [4] and in experiment [6] was “inactive” each time. Also, the Potency entry in experiment [18], in experiment [8], in experiment [10], in [19], in [12] and in [13] was “inactive” in each case. Also, the Potency entry in [14], in experiment [15] and in [16] was “inactive” throughout.

Consider `CC1=C(Br)C(=O)C(Br)=C/C1=C(/c1ccccc1S(=O)(=O)O)c1cc(Br)c(O)c(Br)c1C`, for which the Potency result in [1], in [3], in [4], in experiment [5], in experiment [6] and in experiment [18] was “inactive” throughout. The Potency result in experiment [8], in experiment [9], in [11], in experiment [19], in [12] and in experiment [20] was “inactive” each time. The Potency result in experiment [13], in [14] and in [16] was “inactive” throughout. In experiment [2], the Potency is 18.6 µM (active).

These data come from PubChem BioAssay (Tox21).
